Laboratory results as given in publication PMC4336329 (PLoS ONE, 2015).
Among all 310,000 compounds or so, about 14,000 (4.5%) showed an effect of 50% or more. The effect is printed as a negative number. Shown is part of a subset that was picked to be rich in strong results.

target: human ether-à-go-go-related gene (hERG) potassium channel (human, UniProt Q12809); test: primary screen, population patch clamp on CHO cells stably expressing hERG; higher = less effect of the substance
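Further: peak tail current of the secondary pulse compared with the same well before compound.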

human ether-à-go-go-related gene (hERG) potassium channel, sequence (Q12809 whole entry, looked up): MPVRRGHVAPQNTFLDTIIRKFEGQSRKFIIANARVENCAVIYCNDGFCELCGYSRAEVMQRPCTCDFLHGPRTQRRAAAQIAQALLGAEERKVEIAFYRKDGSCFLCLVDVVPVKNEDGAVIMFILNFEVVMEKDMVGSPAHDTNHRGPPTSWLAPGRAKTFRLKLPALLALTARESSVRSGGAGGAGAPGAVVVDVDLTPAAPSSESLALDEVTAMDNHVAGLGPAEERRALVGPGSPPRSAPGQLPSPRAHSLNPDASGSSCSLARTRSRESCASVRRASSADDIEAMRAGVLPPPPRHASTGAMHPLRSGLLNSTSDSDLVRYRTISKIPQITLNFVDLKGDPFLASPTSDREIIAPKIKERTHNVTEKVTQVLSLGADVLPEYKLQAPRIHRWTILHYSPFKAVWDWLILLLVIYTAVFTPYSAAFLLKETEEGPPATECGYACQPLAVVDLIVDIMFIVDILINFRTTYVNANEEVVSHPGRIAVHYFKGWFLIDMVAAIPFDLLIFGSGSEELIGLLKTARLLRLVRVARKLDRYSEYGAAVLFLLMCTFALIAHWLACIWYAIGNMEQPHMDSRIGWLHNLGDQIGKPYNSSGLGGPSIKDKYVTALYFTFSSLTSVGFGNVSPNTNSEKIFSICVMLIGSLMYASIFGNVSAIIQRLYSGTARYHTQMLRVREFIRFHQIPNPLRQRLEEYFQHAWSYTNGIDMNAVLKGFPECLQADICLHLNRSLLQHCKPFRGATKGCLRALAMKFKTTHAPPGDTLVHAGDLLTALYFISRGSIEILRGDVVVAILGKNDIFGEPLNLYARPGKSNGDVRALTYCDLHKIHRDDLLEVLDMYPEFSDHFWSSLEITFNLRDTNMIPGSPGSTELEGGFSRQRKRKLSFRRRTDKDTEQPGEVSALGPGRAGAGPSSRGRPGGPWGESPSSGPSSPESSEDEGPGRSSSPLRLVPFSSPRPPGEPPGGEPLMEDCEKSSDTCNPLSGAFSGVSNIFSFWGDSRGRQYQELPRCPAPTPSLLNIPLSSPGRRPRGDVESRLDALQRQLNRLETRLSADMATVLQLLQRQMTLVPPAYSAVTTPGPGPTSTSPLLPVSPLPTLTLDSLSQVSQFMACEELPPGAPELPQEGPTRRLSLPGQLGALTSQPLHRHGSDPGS

In order of rising “hERG current change (%, negative = inhibition) at 10uM” value:
1. CCCn1c(SCC(=O)N2CCN(C(=O)c3ccco3)CC2)nc2ccccc2c1=O  -82.8%
2. O=C1NCC(COc2ccc([N+](=O)[O-])cc2)O1 (centres unmarked)  -78.4%
3. CC(C)Cn1c(SCC(=O)N2CCN(C(=O)c3ccco3)CC2)nc2ccccc2c1=O  -73.2%
4. C=CCn1c(COc2ccc(Cl)cc2)nnc1SCc1ccc(C#N)cc1  -69.8%
5. C=CCn1c(COc2ccccc2)nnc1SCc1ccc(C#N)cc1  -68.2%
6. CCCn1ncc(CN2CCCC(C(=O)c3cccc(OC)c3)C2)c1C (centres unmarked)  -67.8%
7. C=CCn1c(COc2ccc(Cl)cc2)nnc1SCC(=O)N1CC(=O)Nc2ccccc21  -63.5%
8. CCOC(=O)C1CCN(CCC(=O)Nc2ccc(Br)c(C)c2)CC1  -62.8%
9. CCCn1cc(CN2CCCC(C(=O)c3ccc4c(c3)OCO4)C2)c(C)n1 (centres unmarked)  -55.4%
10. CCOC(=O)C1CCN(CCC(=O)Nc2ccc(C)c(C)c2)CC1  -54.2%
11. CCN(CC)CCNC(=O)c1sc2ncn(CC(=O)Nc3ccc(C)c(Cl)c3)c(=O)c2c1C  -51.8%
12. CCCn1cc(CN2CCCC(C(=O)c3cccc(OC)c3)C2)c(C)n1 (centres unmarked)  -51%
13. CCCn1ncc(CN2CCCC(C(=O)c3cccc(OC(C)C)c3)C2)c1C (centres unmarked)  -48.8%
14. CCOC(=O)C1CCCN(CCC(=O)Nc2ccc(Br)c(C)c2)C1.Cl (centres unmarked)  -36.1%
15. CCCn1cc(CN2CCCC(C(=O)c3cccc(OC(C)C)c3)C2)c(C)n1 (centres unmarked)  -35.5%
16. C=CCn1c(COc2ccc(F)cc2)nnc1SCC(=O)N1CC(=O)Nc2ccccc21  -33%
17. C=CCn1c(COc2ccc(Cl)cc2)nnc1SCC(=O)NCC(=O)OCC  -31.4%
18. Cc1cc(NC(=O)CCN2CCC(C(N)=O)CC2)ccc1Br  -26.7%
19. COc1ccc(OCC2CNC(=O)O2)cc1 (centres unmarked)  -26.2%
20. CC(C)Cn1c(SCC(=O)N2CCCCC2)nc2ccccc2c1=O  -24.7%
21. O=C(CSCc1ccc(F)cc1)NCc1ccc(F)cc1  -24.7%
22. CCn1c(SCC(=O)N2CCCC2)nc2ccccc2c1=O  -23%
23. C=CCn1c(COc2ccccc2F)nnc1SCC(=O)N1CC(=O)Nc2ccccc21  -22.6%
24. CCn1cc(CN2CCCC(C(=O)c3cccc(OC)c3)C2)c(C)n1 (centres unmarked)  -21.3%
25. COC(=O)c1ccc(C(=O)OC)c(NC(=O)CN(c2ccc3c(c2)OCO3)S(C)(=O)=O)c1  -21.1%
26. CCn1ncc(CN2CCCC(C(=O)c3cccc(OC(C)C)c3)C2)c1C (centres unmarked)  -19.8%
27. CCOc1ccc(S(=O)(=O)Nc2cccc(C(=O)N3CCN(C(C)=O)CC3)c2)cc1  -14.9%
28. C=CCn1c(COc2ccccc2)nnc1SCC(=O)C(C)(C)C  -13.6%
29. O=C1c2oc3ccc(Cl)cc3c(=O)c2C(c2cccc(Br)c2)N1CCO (centres unmarked)  -13.1%
30. CCN(CC)CCCNC(=O)c1sc2ncn(CC(=O)Nc3ccc(C)c(Cl)c3)c(=O)c2c1C  -13%
31. CCOC(=O)C1CCN(c2c(Nc3ccc(C)c(C)c3)c(=O)c2=O)CC1  -12.6%
32. CCOC(=O)C1CCN(CC(=O)Nc2ccc(OC)c(Cl)c2)CC1  -12.5%
33. Cc1nc2ccccc2c(=O)n1-c1ccc(F)cc1  -12.1%
34. C=CCn1c(COc2ccc(Cl)cc2)nnc1SCC(=O)N/N=C/c1ccccc1  -7.71%
35. CC(C)Cn1c(SCC(=O)N2CCOCC2)nc2ccccc2c1=O  -5.9%
36. CCCn1cc(CN2CCC(n3nccc3NC(=O)c3ccc4c(c3)OCO4)CC2)c(C)n1  -5.62%
37. CC(=O)c1cccc(NC(=O)C(CC(C)C)NC(=O)C2CCCCC2)c1 (centres unmarked)  -4.77%
38. C=CCn1c(COc2ccccc2)nnc1SCC(=O)O  -3.46%
39. COc1ccc(/C(=N\O)c2ncc(C(F)(F)F)cc2Cl)cc1  -3.33%
40. C/C(=N/NS(=O)(=O)c1ccc(C(C)(C)C)cc1)c1ccc2c(c1)OCO2  -3.17%
41. COc1ccc(C(=O)C(CCCCC(CN(C)C)C(=O)c2ccc(OC)cc2)CN(C)C)cc1.Cl (centres unmarked)  -2.07%
42. COc1ccc(NC(=O)C(C)SCc2ccccc2)cc1OC (centres unmarked)  -1.56%
43. O=C(CSc1nc2ccccc2n1CC(=O)N1CCCC1)N1CCN(C(=O)c2ccco2)CC1  -0.921%
44. C=CCNC(=O)C1CCN(S(C)(=O)=O)CC1  -0.873%
45. CCc1ccc2c(c1)C1(SC(NC(C)=O)=NN1C(C)=O)C(=O)N2CC (centres unmarked)  -0.0665%
46. CSCCCNC(=O)c1ccccc1OC1CCN(S(C)(=O)=O)CC1  1.38%
47. C=CCSc1nc2sc3c(c2c(=O)[nH]1)CCC3  2.84%
48. O/N=C/c1ccc(OCc2ccccc2F)c(Cl)c1  2.95%
49. Cc1cc(=O)oc2cc(OCC(=O)OCC(=O)N(CCC#N)c3ccccc3)ccc12  6.04%
50. CNC(=S)N(Cc1cccs1)Cc1cc2ccc(OC)cc2[nH]c1=O  6.44%
51. COc1cc2c(cc1NC(=O)CN1C(=O)NC3(CCc4ccccc43)C1=O)oc1ccccc12 (centres unmarked)  7.1%
52. COCCCNC(=S)Nc1ccc(OC(F)F)cc1C  7.74%
53. O=C(O)c1c2c(nc3ccc(S(=O)(=O)N4CCC(C(=O)NC5CCCC5)CC4)cc13)CCCCC2  9.65%
54. COCCNC(=O)c1sc2ncn(CC(=O)Nc3ccc(C)c(Cl)c3)c(=O)c2c1C  10.5%
55. CCOC(=O)c1cnc(COc2ccccc2Cl)[nH]c1=O  16%
56. CN(CC(=O)NC1CCCCC1)S(=O)(=O)c1ccc(Br)s1  20.1%
57. CCCCn1c(Nc2ccccc2)nc2ccccc21  24.7%
58. Cc1n[nH]c(=S)n(NC(=O)CC(=O)Nn2c(=S)[nH]nc(C)c2=O)c1=O  45.4%
59. O=C1NCC(COc2ccc(Cl)cc2)O1 (centres unmarked)  48.4%
